Rows were chosen to be rich in hits. Some 2.4% of all compounds tested hit in one or more screens of this group.
B2AR arrestin – agonists driving beta-arrestin recruitment to human beta2-adrenergic receptor; 330,000 tested, 0.02% active; AID 492947; Potency, µM (series often up to 46.1 µM), without a hit: at the highest dose activation, most hits filed as activators; beta-arrestin recruitment to beta2AR, cell-based reporter; P07550; active = well fitted activation curve with a large enough effect;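 also: potency is read from the fitted curve at half-maximal effect; 0% = DMSO controls and full agonism = EC100 isoproterenol or metaproterenol; nearly all actives have a fitted effect of over 65% in size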
Target sequence (P07550 whole entry, looked up): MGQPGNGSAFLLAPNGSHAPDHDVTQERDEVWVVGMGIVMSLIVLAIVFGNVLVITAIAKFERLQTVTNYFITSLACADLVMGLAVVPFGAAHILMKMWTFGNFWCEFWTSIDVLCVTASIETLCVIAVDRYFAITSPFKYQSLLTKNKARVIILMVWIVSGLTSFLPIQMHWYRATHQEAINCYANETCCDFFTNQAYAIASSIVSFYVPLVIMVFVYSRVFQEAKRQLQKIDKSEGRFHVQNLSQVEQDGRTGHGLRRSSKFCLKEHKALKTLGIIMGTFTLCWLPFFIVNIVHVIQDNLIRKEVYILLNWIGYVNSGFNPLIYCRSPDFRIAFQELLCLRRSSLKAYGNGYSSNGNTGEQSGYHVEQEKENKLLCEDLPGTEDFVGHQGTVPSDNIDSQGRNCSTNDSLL
D2 ag-1 – human D2 receptor agonism in beta-arrestin assay; P14416; DiscoveRx PathHunter D2 beta-arrestin, luminescence, 90 min; 100% = 57 uM dopamine signal; activation, % (no concentration beside the values); 360,000 tested, 0.084% active; AID 624465; in the data active = activation above about 40%
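DiscoveRx PathHunter D2 beta-arrestin cells (2,100/well) attached overnight, then compound-stimulated 90 min at 37 C in HBSS/10 mM HEPES/0.1% Tween-20 buffer; beta-galactosidase complementation read by luminescence after 1 h at ambient temperature. Dopamine 57 uM final (EC100) as control.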
D2 PAM-1 – human D2 receptor positive allosteric modulation | AID 624464 | DiscoveRx D2 beta-arrestin cells, luminescence, 90 min; 100% = 57 uM dopamine signal | 360,000 tested, 0.23% active | potentiation, % (no concentration beside the values); in the data active = potentiation above about 50%
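D2 cells co-treated with compound plus 50 nM dopamine (EC20) for 90 min at 37 deg C to detect potentiation. Beta-arrestin recruitment was read as enzyme-fragment luminescence after 1 h at ambient temperature. Full response was set by 57 uM dopamine.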
D2 ag-2 – activates the human D2 dopamine receptor | P14416 | HEK293 T-REx D2 cells, calcium flux agonist mode | activation, % at 2 µM | 340,000 tested, 0.53% active | AID 485358;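 active = activation over 3 SD above normal in the single-dose calcium agonist read, cut at about 30% in these data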; also: 0% is about no effect
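Tetracycline-induced HEK293 Trex cells with D2 receptor force-coupled to calcium signaling, plated overnight at 30 C and loaded with no-wash calcium dye. Calcium flux read kinetically for 180 s after compound addition; responses flag agonists.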
D2 PAM-2 – positive allosteric modulators of human D2 dopamine receptor. HEK293 T-REx D2, calcium flux, EC20 dopamine potentiation. potentiation, % at 10 µM. 340,000 tested, 0.34% active;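 active = potentiation over 3 SD above the plate norm, cut at about 30% in these data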; also: 0% is about no effect
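Calcium flux readout, no-wash dye, 1 read/s. Inducible HEK293 Trex D2 line, overnight 30 C. Compound alone 180 s (agonist flags), then EC20 dopamine, another 180 s to score potentiation.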
D2 antag – D2 dopamine receptor (human) antagonism; P14416; HEK293 TREx D2 cells, calcium flux, dopamine EC80; inhibition, % at 10 µM; 340,000 tested, 2% active; AID 485344; in the data active = inhibition above about 30%; inactive = below that, where a call was filed; also: 0% is about no effect
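Inhibition of EC80 dopamine-driven calcium flux, recorded kinetically, defines activity here; cells are a tetracycline-induced HEK293 T-REx line expressing force-coupled D2.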
* hit, by the source's call; ? = inconclusive; nt = not tested or not shown.

SMILES	B2AR arrestin	D2 ag-1	D2 PAM-1	D2 ag-2	D2 PAM-2	D2 antag
Cc1c(C(=O)N2CCN(Cc3cccs3)CC2)oc2ccccc12	-2%	-4	-4	0	-25	-17
CCOC(=O)c1c(/N=C/N(C)C)sc(C=O)c1-c1ccccc1	0%	-1	-4	nt	nt	nt
CCOCCCNC(=S)NC1CC2CCC(C1)N2Cc1ccccc1 (stereo not drawn)	0%	-3	-25	0	-18	21
Cc1ccc(S(=O)(=O)Nc2ccc3c(c2)nc(CN2CCCC2)n3C)cc1	-1%	-3	-52	2	-12	72*
C=CCc1ccc(OCCN2CCc3ccccc3C2)c(OC)c1	0%	-6	-25	-1	-27	-24
Cc1c(Cl)cccc1NC(=O)CSc1nncn1-c1ccccn1	3%	2	1	0	-8	8
CCOc1ccc(NC(=O)c2ccc(F)c(S(=O)(=O)NCc3ccc4c(c3)OCO4)c2)cc1	nt	nt	nt	0	-1	nt
Cc1ccc(C2=CC(=O)C[C@H](c3ccc(F)cc3)C2)cc1	0%	-7	-7	0	16	8
CS(=O)(=O)Nc1nc2n(n1)C(c1ccccc1)C=C(c1ccc(Br)cc1)N2 (stereo not drawn)	0%	?	75*	2	-6	-5
Cc1c(S(=O)(=O)N2CCCC(C(=O)O)C2)cnn1C (stereo not drawn)	0%	-2	-4	0	-12	9
CCCCN(CC)CCNC(=O)c1cc2c(=O)n(CC)c3ccccc3c2s1	-1%	-2	-19	-3	8	36*
CC(C)Cc1cc(CN2CCC(CO)(Cc3ccccc3)CC2)[nH]n1	0%	0	-18	-1	-23	47*
Cc1onc(-c2c(F)cccc2Cl)c1C(=O)ONC(=O)c1ccco1	-1%	-1	7	1	21	2
COc1ccc(-c2cc([N+](=O)[O-])ccc2OCC(=O)N(C)CC(=O)Nc2ccc(C)cc2)cc1	0%	-4	-26	-1	-3	-5
COC(=O)c1ccc(NC2CC(=O)N(c3ccccc3C)C2=O)cc1 (stereo not drawn)	0%	-4	-38	16	-17	-9
CNCCCC1c2ccccc2C=Cc2ccccc21	-1%	2	-27	3	-26	75*
Cc1cccc(N(C)S(=O)(=O)c2ccc3c(c2)C(C)(C)C(=O)N3C)c1	0%	4	-1	-1	3	41*
CCOc1ccc(C2c3c(-c4cc(C)ccc4O)n[nH]c3C(=O)N2Cc2cccnc2)cc1OCC (stereo not drawn)	nt	nt	nt	3	3	nt
COc1ccccc1Nc1nc(N)nc(CN2CCCCCC2)n1	0%	0	-12	-1	-6	-23
CS(=O)(=O)c1ccccc1C(=O)NC1CCCc2ccccc21 (stereo not drawn)	0%	-1	-3	1	37*	-6
Cn1c(CN2CCCC2)nc2cc(NC(=O)COc3ccccc3)ccc21	0%	0	-40	0	-23	47*
CCCC(=O)Nc1c2c(nn1-c1cccc(C)c1C)CS(=O)(=O)C2	0%	-6	-1	0	9	4
CC(=O)c1ccc2c(c1)N(CCCN1CCC(CCO)CC1)c1ccccc1S2	0%	-9	-39	-1	-15	74*
O=C1CC(c2ccco2)CC(O)=C1C=NCCN1CCN(C2CC(=O)N(c3ccccc3)C2=O)CC1 (stereo not drawn)	0%	1	-1	0	47*	-8
O=C(NC(=S)NCc1ccc(F)cc1)c1ccccc1	0%	-2	-13	2	-5	-6
SMILES	B2AR arrestin	D2 ag-1	D2 PAM-1	D2 ag-2	D2 PAM-2	D2 antag
O=C(CN1C(=O)COc2ccc(S(=O)(=O)N3CCCCC3)cc21)NCc1ccc(F)cc1	1%	-6	-13	0	10	-13
CSCC(C)N1CCC(n2nccc2NC(=O)c2ccc3c(c2)OCO3)CC1 (stereo not drawn)	0%	-3	-4	0	-1	58*
Cn1nccc1/C=C(/C#N)S(=O)(=O)c1ccccc1	0%	-2	-6	0	-4	31*
CC1(C)C(=O)NCCN1C(=O)CCC(=O)O	0%	0	-20	0	33*	-17
O=C(c1ccco1)N1CCN(C(c2cccs2)c2nnnn2C2CCCC2)CC1 (stereo not drawn)	0%	1	-8	0	-6	7
CC(C)N(C(C)C)S(=O)(=O)c1ccc(N2CCc3ccccc3C2)nc1	0%	-5	2	1	-10	1
CN(C)S(=O)(=O)c1ccc(-c2csc(N/N=C/c3ccco3)n2)cc1	-1%	?	15	0	7	-22
CCCCCC(=O)Nc1ccc(N2CCN(C(=O)CCC)CC2)cc1	0%	-2	-5	1	-1	11
O=C(Nc1cccc(C(F)(F)F)c1)c1cc2c(s1)-c1ccccc1OC2	-1%	-2	-13	0	-16	40*
CCOC(=O)c1sc(NC(=O)CSc2n[nH]c(-c3ccccc3)n2)c(C#N)c1C	3%	0	14	1	2	39*
CCn1cc(-c2nnnn2-c2ccc(Cl)cc2)c(=O)c2ccccc21	0%	1	5	0	38*	-13
CCOC(=O)N1CCC(NCCNC(=O)c2ccc(Cl)cc2)CC1	0%	0	-29	0	-26	59*
Cc1ccccc1C(=O)NNC(=S)NC(=O)c1ccc(Cl)cc1Cl	-1%	-3	-12	46*	-15	31*
CSc1ccc2c(c1)N(CCC1CCCCN1C)c1ccccc1S2 (stereo not drawn)	-2%	-3	-31	1	-29	98*
O=C(NCC(c1ccco1)N1CCCC1)c1cccc(NS(=O)(=O)c2ccccc2)c1 (stereo not drawn)	0%	-3	-11	-1	-7	2
CCC(=O)N1CCc2cc(S(=O)(=O)NCCC(=O)N3CCN(c4cccc(OC)c4)CC3)ccc21	0%	-5	-11	1	5	0
COc1ccc(NC(=O)C2CCCN2S(=O)(=O)c2ccc(F)cc2)cc1 (stereo not drawn)	0%	-1	-7	1	-3	30*
O=C(NCC(c1ccco1)N1CCCC1)c1cn(-c2ccccc2)nc1-c1ccc(F)cc1 (stereo not drawn)	-1%	-4	-49	-1	-22	76*
O=C(NC1CCN(S(=O)(=O)c2ccccc2)CC1)c1ccccc1	0%	-3	-4	1	-5	-7
COC(=O)CCCC1=CC2=CC(=O)C(C)(OC(=O)c3cccs3)C(=O)C2=CN1CCc1c[nH]c2ccccc12 (stereo not drawn)	0%	6	14	-1	8	17
Cc1nn(-c2ccccc2)c(N)c1C(O)(CSc1nccn1C)C(F)(F)F (stereo not drawn)	0%	0	6	0	0	37*
